From PubChem
CYP2C9 act: increases human cytochrome P450 2C9 activity | P11712 | activation factor at 5 µM | recombinant CYP2C9, luciferin-H conversion, luminescence; active compounds read high; factor 1 = untreated enzyme, 0 = blocked | hit rate 1.4% among 96,000;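 active means activation factor of 2 or more for CYP2C9 at a 5 µM dose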
Target sequence (P11712 whole entry, looked up): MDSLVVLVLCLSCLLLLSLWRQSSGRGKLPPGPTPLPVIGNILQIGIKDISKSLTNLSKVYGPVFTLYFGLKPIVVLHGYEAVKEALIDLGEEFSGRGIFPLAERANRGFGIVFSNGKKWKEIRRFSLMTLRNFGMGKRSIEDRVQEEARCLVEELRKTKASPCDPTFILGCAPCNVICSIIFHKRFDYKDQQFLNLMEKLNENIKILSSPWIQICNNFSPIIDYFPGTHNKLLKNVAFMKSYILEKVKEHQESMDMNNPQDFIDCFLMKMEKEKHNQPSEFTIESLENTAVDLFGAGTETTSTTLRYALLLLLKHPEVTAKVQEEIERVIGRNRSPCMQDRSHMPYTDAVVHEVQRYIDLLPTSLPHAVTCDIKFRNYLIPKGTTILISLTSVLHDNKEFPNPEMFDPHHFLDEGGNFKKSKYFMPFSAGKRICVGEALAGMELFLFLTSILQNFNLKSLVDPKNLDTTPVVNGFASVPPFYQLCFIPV
CYP2C19 inh: human CYP2C19 inhibition | inhibition, % at 5 µM | CYP2C19 Supersomes, luciferin-H EGE luminescence, 30 min | hit rate 21% among 96,000;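 active means CYP2C19 inhibition above a set limit at 5 µM in the primary screen, cut at about 50% in these data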
CYP2C19 act: activators of human cytochrome P450 2C19. recombinant CYP2C19, luciferin-H EGE luminescence; active compounds read high; 0 = fully inhibited enzyme, 1 = untreated enzyme. 96,000 tested, under 10 active. AID 1025. activation factor at 5 µM. P33261;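 active means activation factor of at least 2 at 5 µM in the primary screen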
PostGolgi yeast: growth inhibition of a yeast mutant, post-Golgi transport screen; post-Golgi transport phenotypic cell assay; inhibition, % at 10 µM; hit rate 0.9% among 98,000; AID 739;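 further: yeast cells grown in 1536-well plates; yeast grown about 18 h at 30C before absorbance read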
PostGolgi ctrl: growth of the yeast control strain, post-Golgi counter-screen; AID 738; hit rate 5% among 98,000; efflux-deficient yeast background strain, growth absorbance A615, 16 h; inhibition, % at 10 µM
CYP2C9 inhib: blocks human cytochrome P450 2C9; inhibition, % at 5 µM; hit rate 20% among 96,000; P11712; AID 777; CYP2C9 Supersomes, luciferin-H conversion, luminescence;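 active means blocking of liver enzyme CYP2C9 beyond about 50% at 5 µM, limit read from the data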
Hits are given with their value; i = inactive; nt = no result shown. Rows were chosen to be rich in hits. Some 32% of all compounds tested hit in one or more screens of this group. Unless noted, no stated cut-off is given here; in the data, active means inhibition above about 30%; inactive means the rest.

SMILES | CYP2C9 act | CYP2C19 inh | CYP2C19 act | PostGolgi yeast | PostGolgi ctrl | CYP2C9 inhib
COc1cccc(C(O)CC(N)=O)c1 (stereo unspecified) | i | i | i | i | i | i
O=C(Nc1ccc(Br)cc1)C1CC=CCC1C(=O)OCC1CCCO1 (stereo unspecified) | i | 51 | i | i | i | i
Cc1ccc(C2(c3ccc(C)cc3)CC2C(=O)Nc2ccc([N+](=O)[O-])cc2O)cc1 (stereo unspecified) | i | i | i | 101.5 | 90.8 | 75.2
c1ccc(CNc2ncnc3c2cnn3-c2ccccc2)cc1 | i | i | i | i | i | 54
Cc1ccc(Cn2c(CN3CC(C)OC(C)C3)nc3c2c(=O)n(C)c(=O)n3C)cc1 (stereo unspecified) | i | i | i | i | i | i
COC(=O)c1[nH]c2ccccc2c1NC(=O)CNC1CCCCC1 | i | i | i | i | i | i
CC1CCN(C(=S)NC2CCCCC2)CC1 | i | 70.3 | i | i | i | i
Cc1ccc(NC(=O)CSc2nc3ccccc3c(=O)n2CCCN2CCCCC2)cc1C | i | i | i | i | i | 63
COc1cc(C)c(Cl)cc1S(=O)(=O)NCCN1CCOCC1 | i | 83 | i | i | i | i
O=C(c1ccc(F)cc1)c1cn[nH]c1-c1ccccc1O | i | i | i | i | i | i
COCC(=O)n1nc(NCc2ccc(OC)cc2)nc1NCc1ccc(OC)cc1 | i | i | i | 48.7 | 87.2 | i
O=C(c1ccc(Cn2cc([N+](=O)[O-])cn2)o1)N1N=C(C(F)F)CC1(O)C(F)F (stereo unspecified) | i | i | i | i | i | 62
O=C(O)CC(NC(=O)COc1ccc(Cl)cc1Cl)C(=O)O (stereo unspecified) | i | i | i | i | i | i
N#Cc1cc([N+](=O)[O-])c(-n2nnc3ccccc32)c([N+](=O)[O-])c1 | i | i | i | i | i | 66
COc1ccc(N2CCN(C(=O)c3csc4ccccc34)CC2)cc1 | i | i | i | i | i | i
COc1ccc(OC)c(NC(=O)COC(=O)c2ccc(-n3cnnn3)cc2)c1 | i | 63 | i | i | i | i
COc1ccccc1CC(=O)O/N=C(\N)Cc1cccc2ccccc12 | i | i | i | i | 30.2 | i
CC(=O)N1CCc2cc(S(=O)(=O)NC(CC(C)C)C(=O)N3CCn4c3nc3ccccc34)ccc21 (stereo unspecified) | i | 50.7 | i | i | i | 56.7
COC(=O)c1sc(NC(=O)COc2cccc3ccccc23)nc1C | i | i | i | i | i | i
CCc1nc2ccccc2c(C(=O)OCC(=O)Nc2ccc(S(=O)(=O)N3CCOCC3)cc2)c1C | i | i | i | i | i | 54.0
CCOC(=O)c1sc(N)c(C#N)c1COC(=O)CNC(=O)c1ccccc1 | i | i | i | i | i | 72.9
CCOc1cc(C(=O)CSc2nnc(CNc3ccc(Cl)cc3)o2)ccc1NC(=O)CC | i | i | i | i | i | i
O=S(=O)(c1ccccc1)N1N=C(c2cccs2)CC1c1ccc(F)cc1 (stereo unspecified) | i | i | i | i | i | i
CCCCCSc1nnc2c(n1)OC(C)N(C(C)=O)c1ccccc1-2 (stereo unspecified) | i | i | i | i | i | i
Cc1csc2ncc(C(=O)Nc3ccon3)c(=O)n12 | nt | nt | nt | i | 41.0 | nt
SMILES | CYP2C9 act | CYP2C19 inh | CYP2C19 act | PostGolgi yeast | PostGolgi ctrl | CYP2C9 inhib
Cn1c(SC2C(=O)CC(C)(C)CC2=O)nnc1-c1ccco1 | i | i | i | i | i | i
COc1ccc(NC(=O)C2CCN(C(=O)c3cccs3)CC2)cc1 | i | i | i | i | i | i
CCCCCCC1CC(CSc2ncn[nH]2)OC1=O (stereo unspecified) | i | 91 | i | i | i | 67
Cc1ccc(-c2nnn(CC(=O)NCCc3ccc4c(c3)OCO4)n2)o1 | i | 60 | i | i | i | 89
CC(CC(=O)Nc1ccc2c(c1)OCCO2)c1ccccc1 (stereo unspecified) | i | 52.0 | i | i | i | i
CCOc1ccccc1NC(=O)N1CCCC1C(=O)Nc1nnc(CC)s1 (stereo unspecified) | i | i | i | nt | i | i
CCOC(=O)c1sc(NC(=O)c2ccccc2OC)nc1C | i | i | i | i | 41.8 | i
